# In the library only some 2.4% were active in any assay of this set; here they are far more common.
# D2 ag-1: human D2 receptor agonism in beta-arrestin assay; DiscoveRx PathHunter D2 beta-arrestin, luminescence, 90 min; 100% = 57 uM dopamine signal; activation, % (no concentration beside the values); 360,000 tested, 0.084% active; in the data active = activation above about 40%; inconclusive = between about 15% and that limit
# Target sequence (P14416 whole entry, looked up): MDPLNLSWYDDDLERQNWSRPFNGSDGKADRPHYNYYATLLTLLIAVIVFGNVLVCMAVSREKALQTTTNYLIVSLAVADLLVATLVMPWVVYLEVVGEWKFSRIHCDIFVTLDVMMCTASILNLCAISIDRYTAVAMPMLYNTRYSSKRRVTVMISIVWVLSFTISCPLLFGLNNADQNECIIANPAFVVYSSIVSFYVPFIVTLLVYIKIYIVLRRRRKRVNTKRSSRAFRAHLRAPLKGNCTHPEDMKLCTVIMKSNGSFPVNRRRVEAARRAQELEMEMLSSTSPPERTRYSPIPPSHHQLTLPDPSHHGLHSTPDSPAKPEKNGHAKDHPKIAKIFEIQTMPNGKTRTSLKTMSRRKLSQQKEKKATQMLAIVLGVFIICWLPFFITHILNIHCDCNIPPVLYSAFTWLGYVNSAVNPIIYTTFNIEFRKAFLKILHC
#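 DiscoveRx PathHunter D2 beta-arrestin cells (2,100/well) attached overnight, then compound-stimulated 90 min at 37 C in HBSS/10 mM HEPES/0.1% Tween-20 buffer; beta-galactosidase complementation read by luminescence after 1 h at ambient temperature. Dopamine 57 uM final (EC100) as control.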
# D2 antag: D2 dopamine receptor (human) antagonism | P14416 | 340,000 tested, 2% active | HEK293 TREx D2 cells, calcium flux, dopamine EC80 | inhibition, % at 10 µM; in the data active = inhibition above about 30%; inactive = below that, where a call was filed; note: 0% is about no effect
#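 Dopamine at EC80 is the agonist stimulus; test compounds precede it by 180 s. Calcium flux read kinetically in a force-coupled, inducible HEK293 T-REx D2 cell line.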
# D2 PAM-1: positive allosteric modulators of human D2 dopamine receptor; P14416; potentiation, % at 10 µM; 340,000 tested, 0.34% active; AID 485347; HEK293 T-REx D2, calcium flux, EC20 dopamine potentiation;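 active = potentiation over 3 SD above the plate norm, cut at about 30% in these data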; note: 0% is about no effect
#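 Calcium flux readout, no-wash dye, 1 read/s. Inducible HEK293 Trex D2 line, overnight 30 C. Compound alone 180 s (agonist flags), then EC20 dopamine, another 180 s to score potentiation.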
# D2 PAM-2: potentiates the human D2 dopamine receptor allosterically; P14416; DiscoveRx D2 beta-arrestin cells, luminescence, 90 min; 100% = 57 uM dopamine signal; potentiation, % (concentration not given with the values); 360,000 tested, 0.23% active; in the data active = potentiation above about 50%; inconclusive = mostly about 30% to 49%
#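 PathHunter beta-arrestin assay in DiscoveRx D2 cells. Compounds were added with an EC20 of dopamine (50 nM final) for 90 min at 37 deg C. Luminescence was read 1 h after detection reagent, with 57 uM dopamine as the EC100 control.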
# D2 ag-2: D2 dopamine receptor (human) agonism | P14416 | HEK293 T-REx D2 cells, calcium flux agonist mode | activation, % at 2 µM | 340,000 tested, 0.53% active | AID 485358;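 active = activation over 3 SD above normal in the single-dose calcium agonist read, cut at about 30% in these data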; note: 0% is about no effect
#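 Calcium-flux readout, 1 cycle/sec over 180 s following compound pin transfer, in inducible HEK293 Trex D2 cells (force-coupled); dopamine controls included. Positive calcium responses during this window marked compounds as potential agonists.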
# D3 ag: activates human D3 dopamine receptor beta-arrestin recruitment | shares compounds with D2 ag-2 | DiscoveRx D3 beta-arrestin cells, luminescence, 90 min | Potency, µM (series often up to 76.9 µM), for inactives: top-dose activation, usual class: activators | 2,300 tested, 4% active;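 note: potency is the fitted concentration of half-maximal effect; 100% = dopamine control response; nearly all actives have a fitted effect of over 70% in size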
# D2 ag-3: D2 receptor agonism, beta-arrestin counterscreen | 2,300 tested, 5.9% active | shares compounds with D2 ag-2 | Potency, µM (top dose mostly 76.9 µM), without a hit: at the top dose activation, actives largely listed as activators | DiscoveRx PathHunter D2 beta-arrestin, luminescence, 90 min; response scale: percent relative to full dopamine signal; note: potency is the fitted concentration of half-maximal effect; % of control where 0% means no effect; nearly all actives have a fitted effect of over 70% in size
# The depositor's hits bear a star; ? = inconclusive; nt = no result shown; ! = not confirmed by another sample. Unless noted, calls come from the whole dose curve; as a rule, active = well fitted activation curve with a large enough effect; inconclusive = small, poorly fitted or top-dose-only effect; inactive = flat fitted curve, though single readings scatter.
SMILES,D2 ag-1,D2 antag,D2 PAM-1,D2 PAM-2,D2 ag-2,D3 ag,D2 ag-3
Cc1[nH]n(-c2ccc(F)cc2)c(=O)c1/C=N/c1sc2c(c1C#N)CCCC2,5,11,-13,-13,53*,?,15%
O=c1c2c3c(sc2nnn1Cc1ccc(Br)cc1)CCCC3,nt,nt,10,nt,0,nt,nt
CCCNS(=O)(=O)c1ccc(OCC(=O)OC)cc1,2,6,-6,9,1,nt,nt
COc1cc(CN2CCC(C(=O)N3CCN(c4ccccc4F)CC3)CC2)ccc1O,8,39*,-21,1,39*,?,22%
CC(C)OCCCn1c(=O)c2ccccc2n2c(CCC(=O)N3CCN(c4ccccn4)CC3)nnc12,13,25,-16,1,67*,-2%,4%
CCOC(=O)C1CCCN(C2CCN(Cc3nc(-c4ccccc4)no3)CC2)C1 (stereo not given),0,-19,-23,-5,52*,12%,6%
CC(C)OCCCn1c(=S)[nH]c2ccc(N3CCOCC3)cc2c1=O,0,-13,-5,-7,-2,nt,nt
CCOC(=O)c1nncc(-c2ccccc2)n1,-2,2,16,-5,0,-3%,-3%
CCC(=O)N1CCc2cc(S(=O)(=O)NCCC(=O)NC(C)c3ccccc3)ccc21 (stereo not given),nt,nt,-8,nt,0,nt,nt
Cc1ccc(NC(=O)C(=O)Nc2ccc(C)cn2)nc1,0,-8,0,-9,0,nt,nt
C[C@@H]1CCCCO[C@@H](CN(C)C(=O)CCCN(C)C)[C@@H](C)CN([C@H](C)CO)C(=O)c2cc(NC(=O)CCC(F)(F)F)ccc2O1,3,nt,nt,-5,nt,nt,nt
COc1cccc(CN2CCN(Cc3cc4ccccc4o3)CC2CCO)c1 (stereo not given),3,14,-10,-22,43*,-1%,-3%
O=C(NCc1cccc(C(F)(F)F)c1)C1CCCN(c2ncccn2)C1 (stereo not given),-3,3,-33,-7,67*,-9%,-5%
COc1ccccc1C1(O)CCN(CC(=O)Nc2nc(-c3ccccc3)cs2)CC1,2,-3,-16,-14,32*,1%,20%
S=c1[nH]nc(-c2ccccc2)n1/N=C/c1ccc(Cl)cc1,8,-7,-1,-17,-2,nt,nt
CCOc1ccc(NC(=O)Cn2c(=O)n(CCCS(=O)(=O)C3CCCCC3)c(=O)c3ccccc32)cc1,nt,nt,4,nt,0,nt,nt
Cc1ccc(C)n1CCN1CCN(C(=O)c2ccco2)CC1,6,3,7,-29,25,4%,9%
COc1ccc(C(=O)NCc2cccnc2)cc1Br,-2,-2,-5,-7,1,nt,nt
O=C(c1ccco1)N1CCC(N2CCN(c3ccccc3)CC2)CC1,1,61*,-21,-10,78*,?,29%
Cc1ccc(NC(=O)C[n+]2cc(-c3ccccc3)n3c2CCC3)cc1,-2,56*,-30,-12,71*,-10%,2%
c1ccc(-c2csc3ncnc(N4CCN(Cc5ccc6c(c5)OCO6)CC4)c23)cc1,-2,-6,-14,-19,0,nt,nt
CC(=NCCc1ccccc1)C1=C(O)CCC1=O,3,23,-15,-2,42*,-7%,-3%
O=C(CC1NCCc2ccccc21)Nc1ccccc1Cl (stereo not given),-1,-17,-11,-17,12,-7%,-6%
CCCCNCCCOc1cccc(Cl)c1Cl,3,87*,-35,-11,49*,11%,12%
COc1cccc(N=c2oc3cc(O)ccc3cc2C(=O)NCC2CCCO2)c1 (stereo not given),-1,1,10,-4,0,nt,nt
SMILES,D2 ag-1,D2 antag,D2 PAM-1,D2 PAM-2,D2 ag-2,D3 ag,D2 ag-3
Cc1ccccc1OCC(=O)NCC(=O)N/N=C/c1cccc([N+](=O)[O-])c1,nt,-8,-2,nt,1,nt,nt
O=C(CCN1CCN(c2ccccc2)CC1)NNC(=O)c1ccccc1,4,nt,nt,-12,nt,nt,nt
CCCSc1nsc(NC(=O)CCC)n1,0,3,nt,0,-1,nt,nt
c1ccc(CN2CCN(c3ncnc4nc[nH]c34)CC2)cc1,10,68*,-22,8,81*,3%,?
COc1ccc(C(=O)NC2CCN(C(=O)NCc3ccccc3)CC2)cc1,4,4,-1,-5,3,nt,nt
CC(OC(=O)c1cc[n+]([O-])cc1)C(=O)Nc1ccc(C(N)=O)cc1 (stereo not given),2,28,-6,-13,1,-1%,-4%
Cc1ccc(Cn2cc(S(=O)(=O)c3cccc(C)c3)c(=O)c3cc(F)c(N4CCOCC4)cc32)cc1,nt,nt,4,nt,2,nt,nt
CN(C)CCOC(c1ccc(Cl)cc1)c1ccccn1 (stereo not given),98*!,0,-10,-24,-1,nt,nt
COc1ccc(CCNC2CCC(c3ccccc3)CC2)cc1 (stereo not given),12,78*,-15,-6,36*,-5%,20%
COc1ccc(OC)c(S(=O)(=O)NCc2cn3c(C)csc3n2)c1,-3,nt,-20,-13,nt,nt,nt
N#Cc1ccsc1NC(=O)CN1CCN(c2ccccc2)CC1,13,23,-24,1,48*,5%,19%
CC(/C=N/NC(=O)c1ccncc1)=C\c1ccccc1,-1,-5,-17,9,0,nt,nt
CCCc1cc(=O)n2[nH]c(C)c(-c3ccccc3)c2n1,-8,nt,nt,-39,nt,nt,nt
COC(=O)[C@H](CC(C)C)NC(=O)NCc1ccc(Cl)cc1,2,-9,-3,-7,0,nt,nt
Cc1ccc(S(=O)(=O)N2CCCC2CNC(=O)C(=O)NC2CC2)cc1 (stereo not given),1,7,-11,2,34*,1%,-2%
Cc1ccc(CNC(=O)CCCCn2c(=O)c3ccccc3n(Cc3c(C)cc(C)cc3C)c2=O)cc1,nt,nt,-4,nt,0,nt,nt
NC(=NCc1ccccc1)c1cccc([N+](=O)[O-])c1,4,-11,1,-6,-1,nt,nt
CCc1ccccc1NC(=O)CSc1ncc2c(n1)-c1ccccc1N(Cc1ccc(C)cc1)S2(=O)=O,nt,nt,-3,nt,0,nt,nt
Cc1ccc(NC(=O)c2ccc(NCCCN3CCC(C)CC3)c([N+](=O)[O-])c2)cc1F,-2,5,-17,-12,29,-17%,10%
Nc1nc(Nc2cccc(F)c2)nc(N2CCOCC2)c1[N+](=O)[O-],4,-7,-12,-10,0,nt,nt
Cc1ccc(S(=O)(=O)Nc2ccc(S(=O)(=O)Nc3nccs3)cc2)c([N+](=O)[O-])c1,2,6,-4,11,-1,nt,nt
O=C(NCC1CCCO1)C(=O)NCC(c1ccco1)N1CCN(c2ccccc2F)CC1 (stereo not given),10,48*,-11,6,58*,32µM*,?
Cc1noc(C)c1CSc1nc2ccccc2s1,-2,18,nt,-1,0,nt,nt
